ChEMBL document CHEMBL1157539, “Thousands of chemical starting points for antimalarial lead identification” (Nature, 2010)

tested on: HepG2; assay: GSK_TCMDC: Percent inhibition of human HepG2 cell line. Test compounds present at 10uM.; assay type: functional

Compound	Inhibition [%]
O=C(NCc1ccco1)c1ccc(CN2CCN(C(c3ccccc3)c3ccccc3)CC2)cc1	6
CCc1cn2c3c(cc(C(=O)N[C@@H](Cc4ccccc4)[C@H](O)CNCC(C)C)cc13)N(C)S(=O)(=O)CC2	0
c1ccc(CN2CCN(c3cc(-c4cncc(-c5ccccc5)c4)nc(-c4ccccc4)n3)CC2)cc1	9
Brc1ccc(Nc2ccnc3cc(-c4nccs4)ccc23)cc1Oc1ccnc2cc(-c3nccs3)ccc12	15
Clc1ccc(-c2[nH]c3ccccc3c2CN2CCC(N3CCCCC3)CC2)cc1	5
O=C(/C=C/c1ccc(Cl)c(Cl)c1)NCCCCCCN1CCN(C(=O)Nc2cc(Cl)nc(Cl)c2)CC1	15
Clc1nc2ccccn2c1C=Cc1ccc2ccccc2n1	0
CCN(CCNC(=O)Cn1c(C)cc2cc([N+](=O)[O-])ccc21)c1cccc(C)c1	0
CC(=O)NCCNCc1cccc(C(=O)NCc2cccc(C(F)(F)F)c2)c1	1
Cl.O=c1cc(NCCCNC2CCOc3c(Cl)cc(Cl)cc32)[nH]c2ccccc12 (centres undefined)	0
CCOc1cc(Br)c(C(C)NC(=O)c2ccccc2)cc1OCC (centres undefined)	0
Cl.O=c1cc(NCCCNCc2ccc(Cl)c(Cl)c2)[nH]c2cc(F)cc(F)c12	11
Cc1ccc(Nc2nc(N/N=C/c3cccc([N+](=O)[O-])c3)nc(Nc3ccccc3)n2)c(C)c1	9
CC(C)N1CCC(NC(=O)N2CCCN(c3ncnc4cc(-c5ccccc5)sc34)CC2)CC1.O=C(O)C(F)(F)F	31
